Source: PubChem BioAssay (Tox21)
Records with an inconclusive call do not appear. Activity calls are given as the source filed them. Unless noted, calls come from the whole dose curve.

Legend:
[1] = Nuclear factor erythroid 2-related factor 2/antioxidant responsive element (Nrf2/ARE) small molecule agonists: qHTS cell viability counter screen in human keratinocytes (AID 1919968; active = well fitted curve in the direction sought with a large enough effect in the repeat runs; an effect the other way counts as inactive or inconclusive; note: nearly all actives have a fitted effect of over 55% in size; note: potency is the fitted concentration of half-maximal effect)
Outline: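 Seed 1,500 KeratinoSens cells per well, then incubate 5 h at 37 C/5% CO2. Add compounds in DMSO and incubate 23 h. Add CellTiter-Fluor, wait 1 h and read fluorescence.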

[2] = Nuclear factor erythroid 2-related factor 2/antioxidant responsive element (Nrf2/ARE) small molecule agonists: luciferase reporter gene qHTS assay in human keratinocytes (AID 1919969); note: nearly all actives have a fitted effect of over 35% in size
[3] = target: Gonadotropin-releasing hormone receptor (Homo sapiens) (UniProt P30968); assay: Human gonadotropin-releasing hormone receptor (GnRHR) small molecule agonists, calcium flux assay in GnRHR-HEK293 cells (AID 1920063); note: nearly all actives have a fitted effect of over 35% in size; note: potency is the fitted concentration of half-maximal effect
Chain of Gonadotropin-releasing hormone receptor (Homo sapiens) (P30968 whole entry, looked up): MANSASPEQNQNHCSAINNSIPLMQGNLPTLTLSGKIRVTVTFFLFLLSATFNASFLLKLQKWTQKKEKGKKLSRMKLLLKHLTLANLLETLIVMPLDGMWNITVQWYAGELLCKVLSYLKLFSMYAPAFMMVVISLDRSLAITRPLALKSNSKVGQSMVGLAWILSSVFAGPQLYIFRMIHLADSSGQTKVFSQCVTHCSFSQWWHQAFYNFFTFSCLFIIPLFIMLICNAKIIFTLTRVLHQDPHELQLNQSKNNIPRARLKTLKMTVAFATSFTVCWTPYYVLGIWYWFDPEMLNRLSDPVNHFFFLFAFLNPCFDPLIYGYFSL
Outline: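 Cells: HEK293 stably expressing human GnRHR. Steps: overnight (18 h) culture, 1 h calcium dye loading at 37 C, compound addition, kinetic fluorescence read at 480/540 nm. Each compound tested at 15 concentrations in triplicate.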

[4] = target: KiSS-1 receptor (Homo sapiens) (UniProt Q969F8); assay: Human kisspeptin (KISS1R) small molecule agonists, calcium flux assay in KISS1R-HEK293 cells (AID 1920064; active = well fitted curve in the direction sought with a large enough effect in the repeat runs; an effect the other way counts as inactive or inconclusive)
Chain of KiSS-1 receptor (Homo sapiens) (Q969F8 whole entry, looked up): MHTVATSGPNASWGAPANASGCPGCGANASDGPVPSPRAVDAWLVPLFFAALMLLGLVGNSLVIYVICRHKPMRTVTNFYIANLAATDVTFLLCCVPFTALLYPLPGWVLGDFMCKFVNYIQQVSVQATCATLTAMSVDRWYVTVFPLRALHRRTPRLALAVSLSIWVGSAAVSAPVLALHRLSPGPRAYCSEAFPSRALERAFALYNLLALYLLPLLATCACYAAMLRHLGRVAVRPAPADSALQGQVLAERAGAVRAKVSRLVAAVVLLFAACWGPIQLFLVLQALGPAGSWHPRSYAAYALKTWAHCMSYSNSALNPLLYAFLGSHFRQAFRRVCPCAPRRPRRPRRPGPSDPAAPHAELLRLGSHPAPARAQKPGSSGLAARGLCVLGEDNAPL
Outline: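 Cells plated and incubated 18 h; dye added, 1 h at 37 C; compounds in DMSO pinned in; signal read at 480/540 nm every second for 3 min. Each compound tested at 15 concentrations in triplicate.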

[5] = G protein-coupled receptor (GPCR) small molecule agonists, calcium flux assay: HEK293 wild type cell line counter screen (AID 1920065)
Outline: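 Counter-screen of the Tox21 10K library for non-specific calcium release: dye-loaded cells received compounds in DMSO and were monitored by kinetic fluorescence (480/540 nm, 3 min). Fifteen concentrations, run in triplicate.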

[6] = p53 small molecule agonists, cell-based qHTS assay with human liver microsomes (AID 1963577);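 note: p53 response element beta-lactamase reporter cells with liver microsomes plus NADPH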
Outline: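 In this qHTS, p53 response-element beta-lactamase cells receive test compound together with a microsome/NADPH activating system (0.5 mg/mL final each) and are incubated 16 h at 37 C before LiveBLAzer fluorescence detection.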

[7] = p53 small molecule agonists, cell-based qHTS assay with rat liver microsomes (AID 1963578)
Outline: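 Agonist mode in p53RE-bla reporter cells, with compounds co-incubated 16 h at 37 C alongside 0.5 mg/mL rat liver microsomes and 0.5 mg/mL NADPH (final), followed by a 2 h LiveBLAzer detection step.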

[8] = p53 small molecule agonists, cell-based qHTS assay with human liver microsomes: qHTS cell viability counter screen (AID 1963579); note: nearly all actives have a fitted effect of over 45% in size
Outline: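 Metabolically activated exposure: compounds, human liver microsomes and NADPH (0.5 mg/mL final apiece) were added to p53RE-bla cells seeded 5 h earlier, left 16 h at 37 C, and then assessed for viability by CellTiter-Glo luminescence.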

[9] = p53 small molecule agonists, cell-based qHTS assay with rat liver microsomes: qHTS cell viability counter screen (AID 1963580); note: nearly all actives have a fitted effect of over 45% in size
Outline: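 Viability is assessed in parallel with the p53 reporter read: HCT-116 p53RE-bla cells receive compounds plus rat microsomes and NADPH (0.5 mg/mL final apiece), incubate 16 h at 37 C, and then CellTiter-Glo luminescence is recorded.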

[10] = p53 small molecule agonists, cell-based qHTS assay: qHTS cell viability counter screen (AID 1963581); note: nearly all actives have a fitted effect of over 45% in size
Outline: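 Cells: HCT-116 with p53 response element-driven beta-lactamase. Treatment: 16 h, 37 C, compounds in DMSO. Read: CellTiter-Glo luminescence after 30 min RT.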

[11] = p53 small molecule agonists, cell-based qHTS assay (AID 1963582; active = well fitted activation curve with a large enough effect in the signal ratio in the repeat runs, not every such curve was filed as active; the % refers to the signal ratio)
Outline: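 Quantitative HTS in p53RE-bla cells: after a 5 h settling period, compounds delivered in DMSO were left on cells for 16 h at 37 C, and reporter induction was measured as fluorescence following 2 h substrate loading.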

[12] = target: 5-hydroxytryptamine receptor 2A (Homo sapiens) (UniProt P28223); assay: 5-hydroxytryptamine receptor 2A (HTR2A) small molecule antagonists, cell-based qHTS assay (AID 1963586); note: nearly all actives have a fitted effect of over 45% in size; note: potency is the fitted concentration of half-maximal effect
Chain of 5-hydroxytryptamine receptor 2A (Homo sapiens) (P28223 whole entry, looked up): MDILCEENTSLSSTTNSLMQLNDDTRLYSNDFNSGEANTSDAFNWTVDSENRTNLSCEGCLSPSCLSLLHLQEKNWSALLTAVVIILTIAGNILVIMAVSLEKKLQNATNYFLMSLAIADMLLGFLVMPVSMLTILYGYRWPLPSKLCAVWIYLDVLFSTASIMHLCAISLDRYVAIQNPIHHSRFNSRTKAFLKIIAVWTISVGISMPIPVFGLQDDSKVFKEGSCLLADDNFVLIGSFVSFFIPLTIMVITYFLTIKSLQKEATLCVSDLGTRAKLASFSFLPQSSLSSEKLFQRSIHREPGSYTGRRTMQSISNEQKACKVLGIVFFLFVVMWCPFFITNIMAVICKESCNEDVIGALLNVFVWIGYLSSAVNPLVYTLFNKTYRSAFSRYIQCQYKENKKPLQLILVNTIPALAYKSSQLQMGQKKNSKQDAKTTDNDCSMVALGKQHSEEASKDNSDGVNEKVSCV
Outline: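 Antagonist-mode intracellular calcium assay: DOI (4 nM) added after 5 min compound pre-incubation at room temperature to dye-loaded HTR2A-CHO cells. Fluorescence followed for 3 min, sampled every second.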

[13] = target: Muscarinic acetylcholine receptor M1 (Homo sapiens) (UniProt P11229); assay: Cholinergic receptor muscarinic 1 (CHRM1) small molecule antagonists, cell-based qHTS assay (AID 1963588); note: nearly all actives have a fitted effect of over 40% in size
Chain of Muscarinic acetylcholine receptor M1 (Homo sapiens) (P11229 whole entry, looked up): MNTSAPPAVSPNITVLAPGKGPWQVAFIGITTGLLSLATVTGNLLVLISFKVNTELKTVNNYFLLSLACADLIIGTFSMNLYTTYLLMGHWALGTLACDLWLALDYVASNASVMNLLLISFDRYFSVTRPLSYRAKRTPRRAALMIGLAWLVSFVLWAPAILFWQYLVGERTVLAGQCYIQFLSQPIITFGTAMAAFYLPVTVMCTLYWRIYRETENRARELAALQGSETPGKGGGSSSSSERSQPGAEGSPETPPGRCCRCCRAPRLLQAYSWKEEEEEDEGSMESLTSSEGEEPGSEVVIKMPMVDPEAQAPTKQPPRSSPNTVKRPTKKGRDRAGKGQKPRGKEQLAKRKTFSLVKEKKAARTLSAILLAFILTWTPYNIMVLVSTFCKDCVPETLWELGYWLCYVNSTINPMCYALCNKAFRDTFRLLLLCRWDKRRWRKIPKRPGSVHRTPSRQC
Outline: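 CHRM1-CHO calcium-flux assay, antagonist mode. Cells were seeded 18 h, dye-loaded 1 h at 37 C and given compound for 5 min at RT, then acetylcholine was added at 50nM. FDSS fluorescence was read 3 min; 15 concentrations, three runs.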

[14] = target: Muscarinic acetylcholine receptor M1 (Homo sapiens) (UniProt P11229); assay: Cholinergic receptor muscarinic 1 (CHRM1) small molecule agonists, cell-based qHTS assay (AID 1963589); note: nearly all actives have a fitted effect of over 35% in size
Outline: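 Agonist-mode qHTS in CHO cells stably carrying human muscarinic M1. Intracellular calcium is tracked by fluorescence every second after compound transfer; each compound runs at 15 concentrations in three independent runs.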

[15] = cAMP Responsive Elements (CRE) small molecule agonists, cell-based qHTS assay (AID 1963590)
Outline: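 Agonist mode qHTS in CRE-bla HEK 293T cells: compounds dosed from DMSO for 3 h at 37 C/5% CO2, followed by LiveBLAzer B/G FRET substrate for 2 h at room temperature.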

[16] = target: Beta-2 adrenergic receptor (Homo sapiens) (UniProt P07550); assay: Adrenergic beta2 receptor (ADRB2) small molecule antagonists, cell-based qHTS assay (AID 1963592); note: series mostly up to about 92 µM; nearly all actives have a fitted effect of over 50% in size
Chain of Beta-2 adrenergic receptor (Homo sapiens) (P07550 whole entry, looked up): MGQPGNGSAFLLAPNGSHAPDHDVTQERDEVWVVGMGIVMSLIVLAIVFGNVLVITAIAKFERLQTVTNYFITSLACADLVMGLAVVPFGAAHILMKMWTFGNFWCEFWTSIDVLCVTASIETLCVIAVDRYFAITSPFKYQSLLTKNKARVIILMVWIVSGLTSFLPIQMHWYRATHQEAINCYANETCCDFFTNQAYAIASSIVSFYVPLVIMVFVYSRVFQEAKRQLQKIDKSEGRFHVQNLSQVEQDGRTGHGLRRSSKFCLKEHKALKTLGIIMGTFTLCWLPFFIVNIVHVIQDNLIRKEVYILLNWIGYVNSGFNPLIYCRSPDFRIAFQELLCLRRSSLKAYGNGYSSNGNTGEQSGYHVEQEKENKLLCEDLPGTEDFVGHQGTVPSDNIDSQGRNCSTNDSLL
Outline: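 Cells (CHO, stable ADRB2 overexpression) incubated 18-20hr at 37C; compounds added from DMSO; agonist mix (1nM isoproterenol, 100uM IBMX, 25uM Ro-20-1724) added; 0.5hr RT; d2-cAMP and anti-cAMP-cryptate added; 1hr RT; 665/615 nm read.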

[17] = target: D(2) dopamine receptor (Homo sapiens) (UniProt P14416); assay: Dopamine D2 receptor (DRD2) small molecule agonists, cell-based qHTS assay (AID 1963594); note: nearly all actives have a fitted effect of over 35% in size
Chain of D(2) dopamine receptor (Homo sapiens) (P14416 whole entry, looked up): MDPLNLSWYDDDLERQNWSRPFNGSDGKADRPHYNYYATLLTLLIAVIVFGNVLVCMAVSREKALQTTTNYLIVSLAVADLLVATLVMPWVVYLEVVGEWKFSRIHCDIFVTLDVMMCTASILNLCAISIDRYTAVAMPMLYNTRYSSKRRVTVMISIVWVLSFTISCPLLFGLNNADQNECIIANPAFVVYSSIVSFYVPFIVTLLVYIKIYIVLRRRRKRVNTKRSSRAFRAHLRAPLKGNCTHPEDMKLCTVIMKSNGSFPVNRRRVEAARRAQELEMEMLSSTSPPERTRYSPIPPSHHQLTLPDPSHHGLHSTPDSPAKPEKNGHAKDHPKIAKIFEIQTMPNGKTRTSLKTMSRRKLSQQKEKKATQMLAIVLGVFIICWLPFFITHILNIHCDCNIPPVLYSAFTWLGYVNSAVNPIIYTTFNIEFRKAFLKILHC
Outline: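 HEK293 cells stably expressing human DRD2, pre-treated with PDE inhibitor Ro20-1724 (0.1 mM final) and compound 10 min at room temperature, then stimulated with NKH477 (200nM […]) for 30 min. cAMP read by HTRF (665/620 nm).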

[18] = target: D(2) dopamine receptor (Homo sapiens) (UniProt P14416); assay: Dopamine D2 receptor (DRD2) small molecule antagonists, cell-based qHTS assay (AID 1963595; active = well fitted inhibition curve with a large enough effect in the signal ratio in the repeat runs, with a control signal flat; the % refers to the signal ratio)
Outline: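 DRD2-HEK293; 0.1 mM Ro20-1724; cpd 10 min RT; NKH477 200 nM + quinpirole 12 nM, 30 min RT; HTRF cAMP (cAMP-d2/anti-cAMP cryptate), 665/620 nm ratio after 1 h.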

[19] = target: 5-hydroxytryptamine receptor 2A (Homo sapiens) (UniProt P28223); assay: 5-hydroxytryptamine receptor 2A (HTR2A) small molecule agonists, cell-based qHTS assay (AID 1963587); note: nearly all actives have a fitted effect of over 30% in size
Outline: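 CHO cells stably expressing human HTR2A, plated 18 h, loaded with calcium dye 1 h at 37 C. Agonist mode: compounds added and intracellular calcium fluorescence recorded kinetically for 2 min at 1 sec intervals.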

[20] = cAMP Responsive Elements (CRE) small molecule antagonists, cell-based qHTS assay (AID 1963591; active = well fitted inhibition curve with a large enough effect in the signal ratio in the repeat runs, not every such curve was filed as active; the % refers to the signal ratio)
Outline: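 Antagonist mode: test compounds are co-incubated with the adenylyl cyclase activator NKH477 (0.25 uM final) on CRE-bla HEK293T cells for 3 h at 37 °C, followed by LiveBLAzer substrate loading.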
% is set by controls: 0 for no effect and ±100 for the full control effect.

CC(C)SCc1ccco1
inactive: Potency [1] | Potency [2] | Potency [3] | outcome [4] | outcome [5] | Potency [6] | Potency [7] | Potency [8] | Potency [9] | Potency [10] | Potency [11] | Potency [12] | Potency [13] | Potency [14] | Potency [15] | Potency [16] | Potency [17] | Potency [18]

CC[N+](CC)(CCNC(=O)C(=O)NCC[N+](CC)(CC)Cc1ccccc1Cl)Cc1ccccc1Cl
inactive: Potency [1] | Potency [2] | Potency [3] | outcome [4] | outcome [5] | Potency [6] | Potency [7] | Potency [8] | Potency [9] | Potency [10] | Potency [11] | Potency [12] | Potency [19] | Potency [15] | Potency [20] | Potency [16] | Potency [17]

CC(C)(C)C1(CCc2ccc(Cl)cc2)CO1 (stereo not drawn)
inactive: Potency [1] | Potency [2] | Potency [3] | outcome [4] | outcome [5] | Potency [6] | Potency [7] | Potency [8] | Potency [9] | Potency [10] | Potency [11] | Potency [12] | Potency [13] | Potency [14] | Potency [15] | Potency [20] | Potency [16] | Potency [17] | Potency [18]

c1ccc(CC2=NCCN2)cc1
inactive: Potency [1] | Potency [2] | Potency [3] | outcome [4] | outcome [5] | Potency [6] | Potency [7] | Potency [8] | Potency [9] | Potency [10] | Potency [11] | Potency [12] | Potency [13] | Potency [14] | Potency [15] | Potency [16] | Potency [17] | Potency [18]

CC(=O)Nc1cccc(C)c1
inactive: Potency [1] | Potency [2] | Potency [3] | outcome [4] | outcome [5] | Potency [6] | Potency [7] | Potency [8] | Potency [9] | Potency [10] | Potency [11] | Potency [12] | Potency [19] | Potency [14] | Potency [15] | Potency [16] | Potency [17] | Potency [18]

C#CC(C)N(C)C(=O)Nc1ccc(Cl)cc1 (stereo not drawn)
inactive: Potency [1] | Potency [2] | Potency [3] | outcome [4] | outcome [5] | Potency [6] | Potency [7] | Potency [8] | Potency [9] | Potency [10] | Potency [11] | Potency [12] | Potency [13] | Potency [14] | Potency [15] | Potency [16] | Potency [17] | Potency [18]

CC(C(O)c1ccc(O)cc1)N1CCC(Cc2ccccc2)CC1 (stereo not drawn)
inactive: Potency [1] | Potency [2] | Potency [3] | outcome [4] | outcome [5] | Potency [6] | Potency [7] | Potency [8] | Potency [9] | Potency [10] | Potency [11] | Potency [19] | Potency [14] | Potency [20] | Potency [18]
active: Potency [12] 16.3 µM

Cc1ccccc1C(=O)O
inactive: Potency [1] | Potency [2] | Potency [3] | outcome [4] | outcome [5] | Potency [6] | Potency [7] | Potency [8] | Potency [9] | Potency [10] | Potency [11] | Potency [12] | Potency [13] | Potency [14] | Potency [15] | Potency [20] | Potency [17] | Potency [18]

CC(C)NCC(O)c1ccc2ccccc2c1 (stereo not drawn)
inactive: Potency [1] | Potency [2] | Potency [3] | outcome [4] | outcome [5] | Potency [6] | Potency [7] | Potency [8] | Potency [9] | Potency [10] | Potency [11] | Potency [12] | Potency [13] | Potency [14] | Potency [15] | Potency [20] | Potency [18]

COc1ccc(OC)c(NC(=O)CC(C)=O)c1
inactive: Potency [1] | Potency [2] | Potency [3] | outcome [4] | outcome [5] | Potency [6] | Potency [7] | Potency [8] | Potency [9] | Potency [10] | Potency [11] | Potency [12] | Potency [13] | Potency [14] | Potency [15] | Potency [16] | Potency [17] | Potency [18]

Cc1c(C)c2c(c(C)c1OC(=O)CCC(=O)OCCO)CC[C@@](C)(CCC[C@H](C)CCC[C@H](C)CCCC(C)C)O2
active: Potency [1] 26.6 µM
inactive: Potency [2] | Potency [3] | outcome [4] | outcome [5] | Potency [6] | Potency [7] | Potency [8] | Potency [9] | Potency [10] | Potency [11] | Potency [12] | Potency [19] | Potency [14] | Potency [16] | Potency [17] | Potency [18]

CCCCCCCCCCCCCCCCCO
inactive: activity change, negative = cytotoxicity [1] 0.787% [at 19 µM] | activity, positive = activation [2] -1.74% [at 19 µM] | activity change [3] 4.53% [at 11.8 µM, hits give high values] | activation [4] 3.41% [at 15.8 µM] | activation [5] -0.253% [at 11.8 µM] | activation [6] 4.84% [at 13.5 µM] | activation [7] 1.18% [at 13.6 µM] | activity change, negative = cytotoxicity [8] -0.024% [at 13.5 µM] | activity change, negative = cytotoxicity [9] -2.14% [at 13.5 µM] | activity change, negative = cytotoxicity [10] 17.8% [at 13.5 µM] | activation [11] -2.02% [at 13.5 µM] | activity, negative = inhibition [12] -18.1% [at 12.7 µM] | activity, negative = inhibition [13] -16.4% [at 12.6 µM] | activation [14] -0.0126% [at 15.8 µM] | activation [15] -0.514% [at 19 µM] | activity change, negative = inhibition [20] 0.936% [at 18.9 µM] | activity change, negative = inhibition [16] -1.56% [at 19 µM] | activation [17] 0.198% [at 19 µM] | activity change, negative = inhibition [18] 6.26% [at 18.9 µM]

CC(=O)OCC[N+](C)(C)C
active: Potency [3] 6.01 µM
inactive: Potency [1] | Potency [2] | outcome [4] | outcome [5] | Potency [6] | Potency [7] | Potency [8] | Potency [9] | Potency [10] | Potency [11] | Potency [12] | Potency [19] | Potency [15] | Potency [20] | Potency [17] | Potency [18]

N#C/C(=C1\SCC(c2ccccc2Cl)S1)n1ccnc1 (stereo not drawn)
inactive: Potency [1] | Potency [2] | Potency [3] | outcome [4] | outcome [5] | Potency [6] | Potency [7] | Potency [8] | Potency [9] | Potency [10] | Potency [11] | Potency [12] | Potency [19] | Potency [14] | Potency [20] | Potency [16] | Potency [17] | Potency [18]
